From PubChem BioAssay (EPA / NIEHS) come the findings set out here.

Inconclusive results are not listed. Activity calls are given as the source filed them. How the source made its calls: active means hit-call score of the fitted dose curve at least 0.9, where 1 is the maximum; inconclusive means response in the unintended direction; inactive means score below 0.9.

In general, AC50 refers to the midpoint of the concentration-response curve, whichever way the signal moves.

Sequence of Androgen Receptor/SRC-1 Co-activator, AR (gene 367) (P10275 whole entry, looked up, the tested form may be a part): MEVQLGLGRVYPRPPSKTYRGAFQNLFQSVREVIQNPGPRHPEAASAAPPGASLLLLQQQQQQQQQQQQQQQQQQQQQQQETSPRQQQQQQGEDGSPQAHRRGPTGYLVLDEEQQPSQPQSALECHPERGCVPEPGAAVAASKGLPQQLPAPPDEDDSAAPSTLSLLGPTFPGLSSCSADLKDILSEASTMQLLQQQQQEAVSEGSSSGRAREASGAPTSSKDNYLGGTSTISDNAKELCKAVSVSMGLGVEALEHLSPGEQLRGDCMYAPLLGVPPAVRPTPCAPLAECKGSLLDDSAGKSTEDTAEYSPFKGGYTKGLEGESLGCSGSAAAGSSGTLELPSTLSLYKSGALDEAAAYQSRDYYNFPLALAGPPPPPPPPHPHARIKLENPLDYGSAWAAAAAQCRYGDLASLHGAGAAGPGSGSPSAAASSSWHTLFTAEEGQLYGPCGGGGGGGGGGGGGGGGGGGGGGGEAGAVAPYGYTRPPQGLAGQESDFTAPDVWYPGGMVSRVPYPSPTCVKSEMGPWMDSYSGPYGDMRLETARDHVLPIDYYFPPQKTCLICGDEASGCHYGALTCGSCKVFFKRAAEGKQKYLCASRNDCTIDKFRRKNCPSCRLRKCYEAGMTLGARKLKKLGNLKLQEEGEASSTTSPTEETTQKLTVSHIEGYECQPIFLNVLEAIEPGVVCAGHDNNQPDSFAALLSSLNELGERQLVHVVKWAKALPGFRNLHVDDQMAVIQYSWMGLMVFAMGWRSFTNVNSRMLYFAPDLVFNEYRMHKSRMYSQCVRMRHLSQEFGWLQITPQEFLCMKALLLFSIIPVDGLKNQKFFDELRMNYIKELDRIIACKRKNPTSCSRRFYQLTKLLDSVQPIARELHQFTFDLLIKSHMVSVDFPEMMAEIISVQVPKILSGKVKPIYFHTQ
Sequence of Estrogen receptor (Homo sapiens) + Estrogen receptor beta (Homo sapiens) (P03372 whole entry, looked up, the tested form may be a part): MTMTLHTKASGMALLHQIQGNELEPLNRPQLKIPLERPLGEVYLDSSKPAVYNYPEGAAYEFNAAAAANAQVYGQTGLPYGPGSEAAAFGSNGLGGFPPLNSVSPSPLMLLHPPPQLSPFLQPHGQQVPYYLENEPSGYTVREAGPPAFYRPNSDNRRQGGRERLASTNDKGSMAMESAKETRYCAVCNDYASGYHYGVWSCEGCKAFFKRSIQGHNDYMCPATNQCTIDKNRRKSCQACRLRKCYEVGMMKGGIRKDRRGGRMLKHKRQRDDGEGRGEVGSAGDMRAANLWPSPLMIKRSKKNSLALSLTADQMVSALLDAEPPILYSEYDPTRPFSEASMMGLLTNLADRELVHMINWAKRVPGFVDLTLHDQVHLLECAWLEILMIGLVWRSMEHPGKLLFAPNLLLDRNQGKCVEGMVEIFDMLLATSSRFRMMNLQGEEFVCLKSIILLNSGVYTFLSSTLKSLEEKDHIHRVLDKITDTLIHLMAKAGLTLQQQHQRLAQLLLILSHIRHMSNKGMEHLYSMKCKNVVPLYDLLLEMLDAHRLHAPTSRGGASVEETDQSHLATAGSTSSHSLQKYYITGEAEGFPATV
Sequence of Estrogen receptor (Homo sapiens) + Estrogen receptor beta (Homo sapiens) (Q92731 whole entry, looked up, the tested form may be a part): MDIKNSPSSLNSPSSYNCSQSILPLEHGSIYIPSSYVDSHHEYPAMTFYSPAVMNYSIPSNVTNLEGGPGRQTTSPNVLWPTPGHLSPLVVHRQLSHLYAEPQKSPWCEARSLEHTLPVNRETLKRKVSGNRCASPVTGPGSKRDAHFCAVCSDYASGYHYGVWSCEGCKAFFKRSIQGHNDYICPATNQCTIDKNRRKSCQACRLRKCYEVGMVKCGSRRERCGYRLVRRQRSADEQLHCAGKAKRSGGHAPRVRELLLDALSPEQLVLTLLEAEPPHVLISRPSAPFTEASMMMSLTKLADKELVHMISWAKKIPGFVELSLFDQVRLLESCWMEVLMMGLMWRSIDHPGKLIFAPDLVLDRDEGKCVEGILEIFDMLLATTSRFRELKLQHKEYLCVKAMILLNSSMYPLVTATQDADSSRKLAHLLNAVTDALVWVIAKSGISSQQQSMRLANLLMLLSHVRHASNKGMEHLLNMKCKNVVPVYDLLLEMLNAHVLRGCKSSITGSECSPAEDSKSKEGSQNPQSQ

The first assay concerns the target Androgen Receptor/SRC-1 Co-activator, AR (gene 367) (UniProt P10275). Nature of the assay: OT_AR_ARSRC1_0960: Odyssey Thera (OT) 16-hour HEK293T Protein-Complementation Assay for Androgen Receptor/SRC-1 Co-activator (AID 2283353).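 Further: actives raise the signal above DMSO so potency reflects increased AR and SRC-1 complex.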 Summed up: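 Sixteen-hour cell assay: Venus halves fused to AR and SRC-1 in HEK293T report binding. Images at 488/635 nm give an N/C ratio in the 488 nm channel over ≥400 cells, analysed as signal increase over DMSO.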
`COCc1nnc(-c2ccc[n+]([O-])c2)n1-c1c(Cl)c(Cl)cc2[nH]c(=O)c(=O)[nH]c12`: the call was inactive.

On to `COc1cc(C(C)C)c2c(c1)S(=O)(=O)N(COc1cc(=O)n3cccc(OCCN4CCCCC4)c3n1)C2=O`, for which the AC50 was 10.6 µM (active).

Turning to `CCN(CC)C(=S)SSC(=S)N(CC)CC`, the AC50 was 59.6 µM (active).

On to `CCc1cccc(CC)c1N`, for which the compound was classed as inactive.

`Cc1nc(-c2ccccn2)ncc1C(=O)Nn1cc(C)c2cc(F)ccc21`: the result was inactive.

`C=CCc1cc(S(=O)(=O)c2ccc(O)c(CC=C)c2)ccc1O`: the AC50 is 69.1 µM (active).

With `OCc1ccccc1`, the compound was classed as inactive.

For the compound `CCCCOC(=O)c1ccccc1`, the result was inactive.

For the compound `OCCOCCOCCO`, the compound was classed as inactive.

`COc1cc2c(c(OC)c1OC)-c1ccc(OC)c(=O)cc1[C@@H](NC(C)=O)CC2`: the AC50 is 0.133 µM (active).

For `CCCCC(CC)C(=O)OCCOCCOCCOC(=O)C(CC)CCCC` (configuration not stated), the compound was classed as inactive.

In the case of `CCCCCCCCCCCCCCCCOS(=O)(=O)O`, the call was inactive.

On to `CCCCCCOC(=O)CC(CC(=O)OCCCCCC)(OC(=O)CCC)C(=O)OCCCCCC`, for which the outcome was inactive.

The next assay shares this target. As to the kind of experiment: OT_AR_ARSRC1_0480: Odyssey Thera (OT) 8-hour HEK293T Protein-Complementation Assay for Androgen Receptor/SRC-1 Co-activator (AID 2283354).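 Further: hits raise the complementation signal above DMSO so AC50 marks enhancers.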 The gist of the method: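 After 8 h dosing, stably expressing HEK293T cells with split-Venus AR/SRC-1 fusions were imaged (488, 635nm). The 488nm N/C ratio per image gave the endpoint, analysed in the positive direction against DMSO.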
For `COCc1nnc(-c2ccc[n+]([O-])c2)n1-c1c(Cl)c(Cl)cc2[nH]c(=O)c(=O)[nH]c12`, the call was inactive.

Consider `COc1cc(C(C)C)c2c(c1)S(=O)(=O)N(COc1cc(=O)n3cccc(OCCN4CCCCC4)c3n1)C2=O`, for which the AC50 is 18.1 µM (active).

Regarding `CCN(CC)C(=S)SSC(=S)N(CC)CC`, the AC50 was 23.9 µM (active).

As to `Cc1nc(-c2ccccn2)ncc1C(=O)Nn1cc(C)c2cc(F)ccc21`, the result was inactive.

Take `C=CCc1cc(S(=O)(=O)c2ccc(O)c(CC=C)c2)ccc1O`: the AC50 was 82.7 µM (active).

`CCCCOC(=O)c1ccccc1`: the compound was classed as inactive.

`OCCOCCOCCO`: the compound was classed as inactive.

In the case of `COc1cc2c(c(OC)c1OC)-c1ccc(OC)c(=O)cc1[C@@H](NC(C)=O)CC2`, the compound was classed as inactive.

`CCCCC(CC)C(=O)OCCOCCOCCOC(=O)C(CC)CCCC` (configuration not stated): the compound was classed as inactive.

Take `CCCCCCCCCCCCCCCCOS(=O)(=O)O`: the result was inactive.

Regarding `CCCCCCOC(=O)CC(CC(=O)OCCCCCC)(OC(=O)CCC)C(=O)OCCCCCC`, the compound was classed as inactive.

The target in another assay is Estrogen receptor (Homo sapiens) + Estrogen receptor beta (Homo sapiens) (UniProt P03372+Q92731). Nature of the assay: OT_ER_ERaERb_1440: Odyssey Thera (OT) 24-hour HEK293T Protein-Complementation Assay for Estrogen Receptor-alpha/-beta Homodimer (AID 2283356).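 Further: heteromer of ER alpha and ER beta binding domains; hits raise reporter fluorescence and both agonists and antagonists give an increase.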 Summed up:
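Readout: mean fluorescence intensity in nucleus (agonists) or nucleus plus cytoplasm (antagonists), read by laser scanning cytometer after 24 h compound exposure of HEK293T cells carrying ERα/ERβ LBD fragment-complementation constructs; DMSO baseline.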
Take `CCCOc1ccc(S(=O)(=O)N2CCN(CC)CC2)cc1-c1nc2c(CC)n(Cc3ccccn3)nc2c(=O)[nH]1`: the result was inactive.

Take `CC(C)c1nnc2ccc(-c3ocnc3-c3cc(F)ccc3F)cn12`: the outcome was inactive.

On to `O=C(O)c1ccc2c(c1)nc(C(=O)NC1CCN(C3CC3)CC1)n2Cc1cc(-c2ccc(Cl)s2)on1`, for which the result was inactive.

Turning to `OCc1ccccc1`, the result was inactive.

With `Cc1ncc([C@@H](CCCCCCc2ccc3c(n2)NCCC3)CC(=O)O)cn1`, the outcome was inactive.

For `CC[C@H](C)C(=O)O[C@H]1C[C@H](O)C=C2C=C[C@H](C)[C@H](CC[C@@H](O)C[C@@H](O)CC(=O)O)[C@H]21`, the outcome was inactive.

For the compound `NC(=O)N(O)[C@@H]1COc2cc(OCc3ccccc3)ccc21`, the result was inactive.

As for `OC(Cn1cncn1)(Cn1cncn1)c1ccc(F)cc1F`, the result was inactive.

With `O=C(O)[C@H](O)[C@@H](O)C(=O)O`, the outcome was inactive.

With `c1ccc2c(c1)-c1cccc3c1c-2cc1ccccc13`, the outcome was inactive.

For a further assay, the target named is Estrogen receptor beta (Homo sapiens) (UniProt Q92731). Nature of the assay: OT_ER_ERbERb_0480: Odyssey Thera (OT) 8-hour HEK293T Protein-Complementation Assay for Estrogen Receptor-beta/-beta Homodimer (AID 2283357).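 Further: active means signal gain over DMSO baseline.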 Summed up: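 Fluorescence gain from complemented reporter fragments on ER-beta LBD homodimer in HEK293T was quantified against DMSO controls after 8 h treatment, fixation in 4% formaldehyde and Draq5 staining.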
Sequence of Estrogen receptor beta (Homo sapiens) (Q92731 whole entry, looked up, the tested form may be a part): as above
Turning to `O=C1CN(N=Cc2ccc([N+](=O)[O-])o2)C(=O)N1`, the call was inactive.

Regarding `CCCCCCCC1CCC(=O)O1` (configuration not stated), the result was inactive.

As to `COCc1nnc(-c2ccc[n+]([O-])c2)n1-c1c(Cl)c(Cl)cc2[nH]c(=O)c(=O)[nH]c12`, the outcome was inactive.

Take `CCCOc1ccc(S(=O)(=O)N2CCN(CC)CC2)cc1-c1nc2c(CC)n(Cc3ccccn3)nc2c(=O)[nH]1`: the compound was classed as inactive.

For the compound `NNC(=O)c1ccncc1`, the outcome was inactive.

As for `CCN(CC)C(=S)SSC(=S)N(CC)CC`, the result was inactive.

In the case of `O=C(O)CO`, the outcome was inactive.

As to `O=S1(=O)CCCO1`, the outcome was inactive.

Take `CC(C)c1nnc2ccc(-c3ocnc3-c3cc(F)ccc3F)cn12`: the compound was called inactive.

For `CCc1cccc(CC)c1N`, the outcome was inactive.

Regarding `Cc1nc(-c2ccccn2)ncc1C(=O)Nn1cc(C)c2cc(F)ccc21`, the compound was classed as inactive.

For the compound `C=CCc1cc(S(=O)(=O)c2ccc(O)c(CC=C)c2)ccc1O`, the compound was called inactive.

On to `O=C(O)c1ccc2c(c1)nc(C(=O)NC1CCN(C3CC3)CC1)n2Cc1cc(-c2ccc(Cl)s2)on1`, for which the outcome was inactive.

`OCc1ccccc1`: the call was inactive.

Turning to `OCCOCCOCCO`, the compound was classed as inactive.

As to `COc1cc2c(c(OC)c1OC)-c1ccc(OC)c(=O)cc1[C@@H](NC(C)=O)CC2`, the call was inactive.

Turning to `CCCCC(CC)C(=O)OCCOCCOCCOC(=O)C(CC)CCCC` (configuration not stated), the outcome was inactive.

Take `Cc1ncc([C@@H](CCCCCCc2ccc3c(n2)NCCC3)CC(=O)O)cn1`: the compound was called inactive.

As to `c1ccc2cc3ccccc3cc2c1`, the compound was called inactive.

As to `NC(N)=O`, the outcome was inactive.

`CC[C@H](C)C(=O)O[C@H]1C[C@H](O)C=C2C=C[C@H](C)[C@H](CC[C@@H](O)C[C@@H](O)CC(=O)O)[C@H]21`: the compound was called inactive.

Turning to `NC(=O)N(O)[C@@H]1COc2cc(OCc3ccccc3)ccc21`, the compound was called inactive.

As to `O=C(O)[C@H](O)[C@@H](O)C(=O)O`, the compound was called inactive.

For `CNC(C)=O`, the outcome was inactive.

Turning to `CCCCCCCCCCCCCCCCOS(=O)(=O)O`, the compound was classed as inactive.

Regarding `CCCCCCOC(=O)CC(CC(=O)OCCCCCC)(OC(=O)CCC)C(=O)OCCCCCC`, the call was inactive.

Turning to `CC(C)CC(C)O` (configuration not stated), the compound was called inactive.

`c1ccc2c(c1)-c1cccc3c1c-2cc1ccccc13`: the result was inactive.
